Experimental data taken from PubChem BioAssay AID624405 (Broad Institute, 2012).
Out of some 1,900 compounds screened, about 250 (13%) were called active. Inconclusive results (about 4%) are left out.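 Rule for the calls: active = fitted curve reaches 40% rescue activity at or below the top valid dose, in every test run; inconclusive = test runs disagree, some active and some inactive; inactive = every run misses the threshold or moves the wrong way.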 The list is a sample of the results. A call without a number means that no potency is given here. Potency and affinity values are given separately.

Assay: rescue of simvastatin-induced ATP loss – cell-based, C2C12 myotubes, ATP luminescence, cherry pick, dose response (AID 624405);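 note: myotubes are challenged with simvastatin at 10 µM to lower ATP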
Conditions: 48 h, scaled: DMSO wells 0, geranylgeraniol wells 100; series mostly up to 19.5 µM

Row | Structure (SMILES) | outcome
1 | O=C(O)c1ccc(C(=O)c2ccc3c(c2)C(=O)N(Cc2ccco2)C3=O)cc1 | inactive
2 | Cc1noc(C)c1S(=O)(=O)Nc1ccc2c(c1)C(=O)N([C@H](C)CO)C[C@H](C)[C@@H](CN(C)C(=O)Nc1cccc3ccccc13)O2 | inactive
3 | COc1ccc(C#Cc2cnc3c(c2)C(=O)N([C@@H](C)CO)C[C@H](C)[C@H](CN(C)C(=O)Nc2cccc(OC)c2)O3)cc1 | inactive
4 | C[C@H](CO)N1C[C@H](C)[C@@H](CN(C)Cc2ccc(C(=O)Nc3ccccc3N)cc2)Oc2ccc(NC(=O)Nc3cccc4ccccc34)cc2C1=O | inactive
5 | COc1ccc(NC(=O)Nc2ccc3c(c2)C(=O)N([C@@H](C)CO)C[C@H](C)[C@H](CN(C)Cc2ccc(C(F)(F)F)cc2)OCCCC[C@@H](C)O3)cc1 | inactive
6 | COc1ccc(N=Cc2sc(O)c3ccccc23)cc1 | inactive
7 | C[C@@H]1CN([C@H](C)CO)C(=O)c2cc(C3=CCCCC3)cnc2O[C@H]1CN(C)Cc1ccccc1F | inactive
8 | Cn1c(CCN2CCCCC2)nc2cc(NC(=O)Nc3ccccc3)ccc21 | inactive
9 | CC(C(=O)N1CCCc2ccccc21)N1C(=O)c2ccccc2C1=O (centres undefined) | inactive
10 | CCN(CC)C(=O)c1ccc(NS(=O)(=O)c2ccccc2)cc1 | inactive
11 | NNC(=O)COc1cccc2cccnc12 | inactive
12 | O=c1[nH]c(Nc2ccccc2Cl)cc2ccccc12 | inactive
13 | CC(C)(C)C(=O)COC(=O)CNC(=O)c1ccc(Oc2ccccc2)cc1 | inactive
14 | C[C@@H]1CN([C@H](C)CO)C(=O)Cc2cc(NS(C)(=O)=O)ccc2O[C@@H]1CN(C)Cc1ccc(Cl)c(Cl)c1 | inactive
15 | Cc1ccc(S(=O)(=O)Nc2ccc3c(c2)CC(=O)N([C@@H](C)CO)C[C@@H](C)[C@@H](CN(C)Cc2ccc(Cl)c(Cl)c2)O3)cc1 | inactive
16 | Cc1ccc(S(=O)(=O)Nc2ccc3c(c2)CC(=O)N([C@H](C)CO)C[C@@H](C)[C@H](CN(C)Cc2ccc(Cl)c(Cl)c2)O3)cc1 | inactive
17 | C[C@@H]1CN([C@H](C)CO)C(=O)Cc2cc(NS(=O)(=O)c3ccc(Cl)cc3)ccc2O[C@H]1CN(C)Cc1ccc(Cl)c(Cl)c1 | inactive
18 | Cc1ccc(S(=O)(=O)Nc2ccc3c(c2)CC(=O)N([C@@H](C)CO)C[C@@H](C)[C@H](CN(C)Cc2ccc(Cl)c(Cl)c2)O3)cc1 | inactive
19 | C[C@@H]1CN([C@H](C)CO)C(=O)Cc2cc(N(C)C)ccc2O[C@@H]1CN(C)Cc1ccc(Cl)c(Cl)c1 | inactive
20 | C[C@H]1CN([C@@H](C)CO)C(=O)Cc2cc(N(C)C)ccc2O[C@@H]1CN(C)Cc1ccc(Cl)c(Cl)c1 | inactive
21 | Cc1ccc(S(=O)(=O)Nc2ccc3c(c2)CC(=O)N([C@H](C)CO)C[C@@H](C)[C@@H](CN(C)Cc2ccc(Cl)c(Cl)c2)O3)cc1 | inactive
22 | C[C@H](CO)N1C[C@H](C)[C@@H](CN(C)C(=O)Nc2ccc(C(F)(F)F)cc2)OCCCC[C@H](C)Oc2ccc(NC(=O)Nc3cccc4ccccc34)cc2C1=O | inactive
23 | CC(=O)c1ccc(NC(=O)c2cc(-c3cccs3)on2)cc1 | inactive
24 | C=C[C@@H]1c2c(F)cccc2N(S(=O)(=O)c2ccc(C)cc2)[C@H](c2ccc(C(=O)OC)cc2)C1(C#N)C#N | inactive
25 | Cc1noc(C)c1NC(=O)N(C)C[C@@H]1OCCCC[C@@H](C)Oc2ccc(NS(=O)(=O)c3cn(C)cn3)cc2C(=O)N([C@H](C)CO)C[C@@H]1C | inactive
26 | C[C@@H]1CN([C@H](C)CO)C(=O)Cc2cc(NC(=O)Cc3cn(C)c4ccccc34)ccc2O[C@H]1CN(C)Cc1ccc2c(c1)OCO2 | inactive
27 | Cc1ccc(-c2nc(CS(=O)CC(=O)NC3CCCCC3)c(C)o2)cc1 (centres undefined) | inactive

Row | Structure (SMILES) | outcome
28 | C[C@@H]1CN([C@H](C)CO)C(=O)Cc2cc(NS(=O)(=O)c3ccc(F)cc3)ccc2O[C@H]1CN(C)Cc1ccc2c(c1)OCO2 | inactive
29 | C[C@@H]1CN([C@@H](C)CO)C(=O)Cc2cc(NS(=O)(=O)c3ccc(Cl)cc3)ccc2O[C@H]1CN(C)Cc1ccc2c(c1)OCO2 | inactive
30 | C[C@@H]1CN([C@H](C)CO)C(=O)c2cc(NC(=O)CCC(F)(F)F)ccc2O[C@@H](C)CCCCO[C@@H]1CN(C)Cc1ccc(C(F)(F)F)cc1 | inactive
31 | COc1ccc(Cn2nnnc2C(c2ccccc2OC)N2CCC(C(N)=O)CC2)cc1 (centres undefined) | inactive
32 | COc1ccc(OC)c(C(c2nnnn2Cc2ccccc2)N2CCN(C3CCCCC3)CC2)c1 (centres undefined) | inactive
33 | Cc1cnc(-c2nnc(N(C)C(=O)c3cccnc3)s2)cn1 | inactive
34 | C[C@@H]1CN([C@H](C)CO)C(=O)c2cccc(NS(=O)(=O)c3cccs3)c2O[C@@H]1CN(C)S(=O)(=O)c1ccccc1 | inactive
35 | COc1cccc(NC(=O)c2cccc(OC)c2OC)c1 | inactive
36 | CCOC(=O)N1CCN(C(=O)CSCC(=O)Nc2nc(-c3ccc4c(c3)OCO4)cs2)CC1 | inactive
37 | CN1C(=O)c2cc(NC(=O)Cc3cccs3)ccc2OC[C@H]2O[C@@H](CC(=O)NCc3ccc(-c4ccccc4)cc3)CC[C@H]21 | inactive
38 | O=C(CSc1ccc2c(c1)OCCO2)Nc1ccc(Br)cc1 | inactive
39 | CC(Oc1ccc(Cl)cc1Cl)C(=O)N(Cc1ccco1)C1CCS(=O)(=O)C1 (centres undefined) | inactive
40 | CS(=O)(=O)N(CCc1ccccc1)CC(=O)N1CCc2ccccc2C1 | inactive
41 | O=C(C[C@H]1CC[C@H]2[C@@H](COC[C@@H](O)CN2C(=O)c2cc(Cl)cc(Cl)c2)O1)N1CCc2ccccc2C1 | inactive
42 | Cc1cc(C)c2cc(CN(Cc3ccco3)C(=O)NCc3ccccc3)c(=O)[nH]c2c1 | inactive
43 | COc1ccc(NC(=O)Cn2ccc(C(F)(F)F)n2)cc1S(=O)(=O)N1CCOCC1 | inactive
44 | C[C@@H]1CCCCO[C@H](CN(C)S(=O)(=O)c2ccc(Cl)cc2)[C@@H](C)CN([C@H](C)CO)C(=O)c2cc(NS(C)(=O)=O)ccc2O1 | inactive
45 | CCOC(=O)c1c(C)oc2ccc(OCC(=O)C(C)(C)C)cc12 | inactive
46 | CC(=O)c1cccc(NC(=O)N2CCCC2C(=O)Nc2cc(C)ccc2C)c1 (centres undefined) | inactive
47 | COc1ccc(C)cc1NC(=O)C1CCCN1C(=O)OCc1ccccc1 (centres undefined) | inactive
48 | O=C(Nc1ccccc1Cl)N1C[C@H]2[C@@H](c3ccccc31)[C@H](CO)N2Cc1ccccc1 | inactive
49 | C[C@H]1CN([C@@H](C)CO)C(=O)Cc2cc(NC(=O)Nc3ccc(C(F)(F)F)cc3)ccc2O[C@H]1CN(C)Cc1ccc(Oc2ccccc2)cc1 | inactive
50 | C[C@@H]1CCCCO[C@@H](CN(C)Cc2ccc(Cl)c(Cl)c2)[C@@H](C)CN([C@@H](C)CO)C(=O)c2cc(NC(=O)NC3CCCCC3)ccc2O1 | inactive
51 | Cc1sc2nc(CN(C(=O)c3cccs3)C3CCCC3)[nH]c(=O)c2c1C | inactive
52 | C[C@@H]1CN([C@@H](C)CO)C(=O)Cc2cc(NC(=O)Cc3cn(C)c4ccccc34)ccc2O[C@H]1CN(C)Cc1ccc(Cl)c(Cl)c1 | inactive
53 | O=C(CSc1ncn(-c2ccccc2)n1)Nc1ccc2c(c1)OCCO2 | inactive
54 | Cc1ccc(CSc2nnc3nc(C)cc(C)n23)cc1 | inactive

Row | Structure (SMILES) | outcome
55 | CCOC(=O)Nc1c(C(=O)OC)[nH]c2cc(OC)ccc12 | inactive
56 | CC(C)CCNc1ncnc2c1cnn2Cc1ccccc1Cl | inactive
57 | Cc1ccccc1S(=O)(=O)N(C)C[C@H]1OCc2ccccc2-c2c(n(C)c3ccccc23)C(=O)N([C@H](C)CO)C[C@H]1C | inactive
58 | Cc1cccc(S(=O)(=O)N(C)C[C@H]2OCc3ccccc3-c3c(n(C)c4ccccc34)C(=O)N([C@@H](C)CO)C[C@H]2C)c1 | inactive
59 | C[C@H](CO)N1C[C@H](C)[C@@H](CN(C)S(=O)(=O)c2ccccc2)OCCCC[C@H](C)Oc2ccc(N(C)C)cc2C1=O | inactive
60 | C[C@@H]1CN([C@@H](C)CO)C(=O)c2cc(NC(=O)NC3CCCCC3)ccc2O[C@@H](C)CCCCO[C@H]1CN(C)C(=O)c1ccccc1 | inactive
61 | COc1ccc(CN2[C@H](CO)[C@@H]3c4ccccc4N(C(=O)C4CC4)C[C@@H]32)cc1 | inactive
62 | CCCCn1c(=O)c(-c2ccccc2)c(O)c2ccccc21 | inactive
63 | C=C(C)Cn1c(CCCNC(=O)C(C)(C)C)nc2ccccc21 | inactive
64 | CCC(=O)NCCc1nc2ccccc2n1Cc1ccccc1 | inactive
65 | CCCCCCN1Cc2ccccc2C1 | inactive
66 | Cc1ccc(OCCCn2c(CO)nc3ccccc32)cc1 | inactive
67 | CCc1nc2ccccc2n(CCOCCOCCn2c(=O)c(CC)nc3ccccc32)c1=O | inactive
68 | CCN1CCCC1CNC(=O)c1c(O)c2c([nH]c1=O)CCCC2 (centres undefined) | inactive
69 | COCC(C)NS(=O)(=O)c1ccc(C)cc1 (centres undefined) | inactive
70 | C[C@H]1CN([C@@H](C)CO)C(=O)Cc2cc(NC(=O)c3ccncc3)ccc2O[C@@H]1CN(C)C(=O)Nc1cccc2ccccc12 | inactive
71 | C[C@H](CO)N1C[C@H](C)[C@@H](CN(C)S(=O)(=O)c2ccc(Cl)cc2)OCCCC[C@H](C)Oc2ccc(NS(C)(=O)=O)cc2C1=O | inactive
72 | C[C@H](CO)N1C[C@H](C)[C@@H](CN(C)Cc2ccc(Cl)c(Cl)c2)Oc2ccc(NC(=O)Cc3ccccc3)cc2CC1=O | inactive
73 | C[C@H]1CN([C@@H](C)CO)C(=O)c2cc(C3=CCCCC3)cnc2O[C@H]1CN(C)C(=O)c1ccccn1 | inactive
74 | Cc1cc(NC(=O)c2ccc(N3C(=O)CCC3=O)cc2)no1 | inactive
75 | COc1cc(C)ccc1OCCCOc1cc(C)ccc1Cl | inactive
76 | COc1ccc(Cl)cc1C(=O)n1nc(C)cc1C | inactive
77 | C[C@@H]1CN([C@@H](C)CO)C(=O)Cc2cc(NC(=O)CCC(F)(F)F)ccc2O[C@H]1CN(C)Cc1ccc(Oc2ccccc2)cc1 | inactive
78 | CCc1c(C)sc(NC(=O)c2ccco2)c1C(=O)N1CCCCC1 | inactive
79 | Cc1ccc(-c2nc3ccccc3[nH]2)cc1NC(=O)c1ccco1 | inactive
